# Assay outcomes as filed in PubChem.
# In the library only some 2.6% were active in any assay of this set; here they are far more common.
# eIF4H FP inh: inhibitors of RNA binding by human eIF4H; Q15056; eIF4H fluorescence polarization binding assay; inhibition, % at 35 µM; 0.94% of 290,000 active; AID 2012;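 also: calls also rest on retests at 20 µM and on dose response follow-up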
# CRFR2-BP antag: blocks CRF-induced signaling of the CRF-BP/CRF-R2 complex; inhibition, % at 11.8 µM; 0.59% of 350,000 active; HEK293 CRF-R2/CRF-BP, CRF-induced calcium fluorescence;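 active = inhibition of the ligand-induced calcium signal above about 50% at the single tested concentration, limit read from the data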
# PHOSPHO1 inh: blocks human PHOSPHO1 phosphatase activity. Q8TCT1. recombinant PHOSPHO1, absorbance phosphatase assay. inhibition, % at 13.3 µM. 1.1% of 290,000 active; in the data active = inhibition above about 60%
# PABP1 MLLE inh: blocks PAM2 peptide binding to the PABP1 MLLE domain; P11940; GST-MLLE / FITC-PAM2 fluorescence polarization; inhibition, % at 20 µM; 0.36% of 360,000 active; AID 588489; in the data active = inhibition above about 35%, passing the limit was not always enough;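 also: plate controls were DMSO wells with GST-MLLE for no effect and wells lacking GST-MLLE protein for full effect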
# Target sequence (P11940 whole entry, looked up, the tested form may be a part): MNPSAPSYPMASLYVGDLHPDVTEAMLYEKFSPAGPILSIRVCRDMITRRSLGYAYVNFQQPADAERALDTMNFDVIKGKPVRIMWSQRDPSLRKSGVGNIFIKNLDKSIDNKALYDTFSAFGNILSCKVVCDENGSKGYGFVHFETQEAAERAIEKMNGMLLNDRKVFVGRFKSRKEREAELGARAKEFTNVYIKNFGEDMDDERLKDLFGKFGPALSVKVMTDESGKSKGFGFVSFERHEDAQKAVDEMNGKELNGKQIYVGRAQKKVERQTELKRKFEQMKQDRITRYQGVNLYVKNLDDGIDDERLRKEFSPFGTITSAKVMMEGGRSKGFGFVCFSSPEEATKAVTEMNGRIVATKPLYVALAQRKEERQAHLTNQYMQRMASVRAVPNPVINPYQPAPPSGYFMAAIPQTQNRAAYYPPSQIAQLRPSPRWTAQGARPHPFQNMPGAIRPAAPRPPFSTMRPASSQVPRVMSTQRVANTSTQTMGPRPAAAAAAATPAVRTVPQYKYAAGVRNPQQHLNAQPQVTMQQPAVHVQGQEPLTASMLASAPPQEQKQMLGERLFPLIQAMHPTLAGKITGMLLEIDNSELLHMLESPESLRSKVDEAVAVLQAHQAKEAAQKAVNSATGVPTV
# PABP polyA inh: blocks human PABP binding to poly(A) RNA | fluorescence polarization | inhibition, % at 35 µM | 1% of 290,000 active | AID 2014;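 also: calls also rest on retests at 20 µM and on dose response follow-up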
# Numbers without * were called inactive; nt = not tested or not shown; + = active, no number. Unless noted, no rule for the calls is given here.
SMILES,eIF4H FP inh,CRFR2-BP antag,PHOSPHO1 inh,PABP1 MLLE inh,PABP polyA inh
CC1CN(S(=O)(=O)c2cccc(C(=O)OCC(=O)Nc3ccc4c(c3)OCO4)c2)CC(C)O1 (stereo not drawn),6,40,62*,-34,-1
CC(C)(C)n1nc2c(c1NC(=O)COc1ccc(Cl)cc1)CS(=O)(=O)C2,+,7,-7,7,72*
COc1ccc(-c2cc3ccccc3[nH]2)cc1,-5,60*,-23,9,-7
O=C(O)CCSc1nc2ccc(Br)cc2[nH]1,-2,-6,66*,-96,7
COc1cccc(C(O)c2nc(-c3ccc(OC)nc3)cs2)c1 (stereo not drawn),nt,nt,nt,6,nt
CS(=O)(=O)N1CCN(c2ccc(NC(=O)c3cccnc3Cl)cc2)CC1,-2,-3,100*,-1,8
Cc1nc(S/C(=C/c2ccc(-c3ccc(C(=O)O)cc3)o2)C(=O)O)n[nH]1,75,9,42,-18,44*
Nc1cc2c(cc1Cl)-c1ccc(Cl)cc1C2,nt,-16,nt,9,nt
COC(=O)c1sccc1NC(=O)COc1ccc(F)cc1Cl,1,-14,59,8,-7
Nc1nnc(-c2ccccc2)s1,-5,5,8,5,-4
COc1ccc(S(=O)(=O)N2CCN(C(=O)CCCN3C(=O)NC4(CCCC4)C3=O)CC2)cc1,nt,55*,nt,-28,nt
CC(/C=N/NC(=O)CSc1nnc(SCc2ccccc2)s1)=C\c1ccco1,69*,-8,13,-100,2.7*
Cc1ccc2c(C)cc(=S)[nH]c2c1,11,6,-76,28,0
O=C1C=C(N2CCN(c3ccccn3)CC2)C(=O)c2c(O)ccc(O)c21,nt,7,nt,6,nt
O=C(Nc1nc(-c2cccc3ccccc23)cs1)c1ccc2c(c1)S(=O)(=O)c1ccccc1C2=O,2,11,35,-15,-3
NS(=O)(=O)c1ccc(NC(=S)Nc2ccc(F)c(F)c2)cc1,22,69*,0,10,-5
COCCNC(=S)N(CCCN(C)C)Cc1cc2cc3c(cc2[nH]c1=O)OCCO3,10,-3,8,-80,4
COCCNC(=S)N(CCO)Cc1cc2cc3c(cc2[nH]c1=O)OCCO3,6,-4,-6,39*,-6
O=C(CSc1n[nH]c(-c2ccccc2)n1)Nc1ccc(N2CCOCC2)cc1,6,-10,51,-9,12
CC(=O)NNC(=O)c1sc(=S)n2c1[nH]c(=O)c1sccc12,54*,-15,-50,34,18*
Cc1ccc(-n2c(C)nc3oc4ccccc4c(=O)c3c2=O)cc1,40*,7,27,-32,80*
O=C(/C=C/c1ccco1)NC(=S)Nc1ccc(Cl)cn1,71,-35,38,-30,37*
CCn1ccc(C(=O)NCCCN2CCCC2=O)n1,7,14,65*,-13,5
C(=N\C(/N=C/c1ccco1)c1ccco1)/c1ccco1,103*,3,9,12,108*
Cc1cc(=O)oc2cc(OCc3ccc(C(=O)OCC(=O)N(C)C4CCS(=O)(=O)C4)cc3)ccc12 (stereo not drawn),15,-12,53,9,13
SMILES,eIF4H FP inh,CRFR2-BP antag,PHOSPHO1 inh,PABP1 MLLE inh,PABP polyA inh
CN1NC(c2ccccc2)NN(C)C1=O,nt,nt,nt,4,nt
Cn1c(COc2ccc(Cl)cc2)nnc1SCc1ncc(-c2ccccc2)o1,-5,-19,80*,-74,4
CC(C)CSC1=NSC2=NC(=O)/C(=C\c3cccs3)C(=N)N12,51*,75*,-5,-26,8
CCCNC(=O)c1nnsc1S(=O)c1ccc(Cl)cc1 (stereo not drawn),-10,32,-16,37*,17
Cc1ccc2ccccc2c1C(O)c1ncc(-c2ccccc2)[nH]1 (stereo not drawn),nt,nt,nt,-6,nt
c1cc2c3c(cccc3c1)NC1(CCCC1)N2,nt,-7,nt,43*,nt
N#Cc1c(=O)c2nc(NCc3ccccc3)ncc2n2ccccc12,84*,-30,-11,10,54*
O=C(CC(Sc1ccccc1)c1cccs1)c1ccco1 (stereo not drawn),-4,15,22,37*,-5
Cc1ccc(C)c(NC(=S)Nc2ncccc2C)c1,0,124*,24,29,-5
